This is an account of results in PubChem BioAssay AID720518 (National Center for Advancing Translational Sciences (NCATS), 2013).

Each structure is given as a SMILES string. Results filed as inconclusive are left out. A call without a number means that no potency is given here. Active and inactive are the calls of the source. The call rests on the fitted dose curve.
Potency means the concentration at half of the fitted maximal effect.

The experiment is described as follows: qHTS for Inhibitors of Cell Surface uPA Generation: Wild-type Protective Antigen (WT-PrAg) Counterscreen for Cherry-picked Compounds. To be noted: cells, WT protective antigen toxicity counterscreen; series mostly up to 115 µM. Background: In qHTS, concentration-response curves come from the screen itself.
With `Cc1ccccc1NC1c2ccccc2C(=O)N1Cc1ccco1` (stereo not given), the Potency result was “inactive”. In the case of `CCC(NC(=O)Cc1c(C)c2c(cc(C)c3c(C)c(C)oc32)oc1=O)C(=O)O` (stereo not given), the Potency result is “inactive”.

With `Cc1ccc(NC(=O)CS(=O)Cc2nc(-c3ccc(C)cc3)oc2C)cc1` (stereo not given), the Potency result is “inactive”. Next, `COc1ccc(C(=O)N[C@H](C(=O)NCc2cccs2)C(C)C)cc1`: “inactive”; `CCN(CC)CCCn1c2c(c(SCC(=O)Nc3cccc4ccccc34)nc1=O)CCC2`: “inactive”; `COC(=O)c1ccccc1NC(=O)Nc1nnc(N2CCCCC2C)s1` (stereo not given): 58.5 µM (active). Turning to `CCOC(=O)Oc1c(OC)cc(C(=O)O[C@@H]2C[C@@H]3CN4CCc5c([nH]c6cc(OC)ccc56)[C@H]4C[C@@H]3[C@H](C(=O)OC)[C@H]2OC)cc1OC`, the Potency result was “inactive”. Regarding `CCCNC(=O)COc1coc(CN2CCN(c3ccccc3OC)CC2)cc1=O`, the Potency result is “inactive”. For `COc1cc(C(C)=O)ccc1OCc1cn(CC(=O)c2ccc(O)cc2)nn1`, the Potency result was “inactive”. Consider `O=C(COC(=O)Cn1cnc2ccccc21)NCc1ccc(F)cc1`, for which the Potency entry is “inactive”. Next, `CCOC(=O)c1ccc(N=Cc2c(O)n(-c3ccc(OC)cc3)c(=S)[nH]c2=O)cc1`: “inactive”. `CCCCCOC(=O)Nc1nnc(CCCCC)s1`: the Potency result is “inactive”. Regarding `O=C(Nc1ccnn1C1CCN(CCCC2CCCC2)CC1)c1ccccc1`, the Potency entry was “inactive”. Regarding `CCC(=O)Nc1nc(-c2cc([N+](=O)[O-])cs2)cs1`, the Potency result was “inactive”. As for `[N-]=[N+]=NC1C[C@H](n2ccc(=O)[nH]c2=O)O[C@@H]1CO` (stereo not given in full), the Potency result is “inactive”. Next, `O=C1C=C(NNC(=O)c2ccncc2)CC(c2ccccc2)C1` (stereo not given): “inactive”; `O=C(O)CC1(CC(=O)NCc2ccc(Cl)cc2)CCCCC1`: “inactive”; `O=C(Cc1ccc(Cl)cc1)NC(=S)Nc1ccccc1O`: “inactive”. Consider `O=C(O)COc1ccccc1/C=N/NC(=O)CNC(=O)c1ccco1`, for which the Potency result is “inactive”. On to `CCN(c1ccc(OC)cc1)S(=O)(=O)c1ccc2c(c1)NC(=O)CS2`, for which the Potency result is “inactive”. Next, `CCOc1ccc(C(=O)NCC(=O)N2CCN(C/C=C/c3ccccc3)CC2)cc1OCC`: “inactive”.

Regarding `O=C(CC1(O)C(=O)Nc2ccccc21)c1cccc(Br)c1` (stereo not given), the Potency entry is “inactive”. With `COc1cc(NC(=O)COC(=O)c2cc(S(=O)(=O)N3CCCCC3)ccc2Cl)c(C)cc1[N+](=O)[O-]`, the Potency result was “inactive”. With `CCNc1nc(Nc2ccc(C)c(Cl)c2)c2cnn(C)c2n1`, the Potency result is “inactive”. For `C#CCOCCOCCOCCNc1nc(N2CCOCC2)nc(N2CCN(C(=O)[C@H](CCC(=O)O)n3cc([C@@H](N)CCCCN)nn3)CC2)n1`, the Potency entry was “inactive”. Take `COc1ccc(NC(=O)CCNS(=O)(=O)c2ccccc2F)cc1S(=O)(=O)N1CCOCC1`: the Potency entry is “inactive”. Turning to `Cc1oc(-c2ccccc2F)nc1CS(=O)CC(=O)NCc1ccc(F)cc1` (stereo not given), the Potency result was “inactive”. For `COc1cccc(NC(=O)c2nnn(CC(=O)Nc3cc(C)cc(C)c3)c2N)c1` the value was “inactive”; for `CSc1ccccc1OCc1cc(C(=O)NCCCn2nc(C)cc2C)no1`, “inactive”; for `Cc1ccc(/C=C/C(=O)O)cc1S(=O)(=O)N1CCc2ccccc21`, “inactive”. `OCC1CCCCN1CC(O)COC(c1ccc(F)cc1)c1ccc(F)cc1` (stereo not given): the Potency result was “inactive”.

For the compound `CCOC(=O)c1c(NC(=S)NC)sc2c1CCCC2`, the Potency result was “inactive”. Take `COc1ccc(CCNC(=O)Cn2cccc2C(=O)c2ccccc2)c(OC)c1`: the Potency entry was “inactive”. On to `CC(NC(=O)C1CCC(C(=O)NC(C)c2ccccc2)CC1)c1ccccc1` (stereo not given), for which the Potency result was “inactive”. As for `O=C(CSc1ccc([N+](=O)[O-])cn1)Nc1nccs1`, the Potency result is “inactive”. Next, `C=CCN1C=C2C(=O)C(C)(OC(=O)c3cnc4ccccc4n3)C(=O)C=C2C=C1/C=C/COC` (stereo not given): “inactive”. For `Cn1c(C2CCCCC2)nc2cc(N)ccc21`, the Potency entry is “inactive”.

For the compound `c1cncc(C2CCCCN2)c1` (stereo not given), the Potency result was “inactive”. In the case of `CCCN1CCN(C(=O)CCCn2c(C)c3cnn(-c4ccccc4)c(=O)c3c2C)CC1`, the Potency result is “inactive”. Turning to `Cc1[nH]c2ccc(C(=O)OC(C)C(=O)NC3CCCCC3C)cc2c1C` (stereo not given), the Potency entry is “inactive”.
